# An excerpt weighted towards active compounds, which were near 19% of everything screened.
# TDP1 cell noCPT: qHTS for Inhibitors of human tyrosyl-DNA phosphodiesterase 1 (TDP1): qHTS in cells in absence of CPT; DT40 Tdp1-/- hTDP1 cells, no CPT, ATP luminescence, 48 h; Potency, µM (titrated, usually from 46.2 µM), inactives show at the highest dose activity change, negative = growth inhibition, most hits filed as inhibitors; 420,000 tested, 15% active; further: nearly all actives have a fitted effect of over 55% in size
#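 Cells were dispensed at 400 per well, compounds added by pin tool, plates incubated ≥48 hr at 37 °C, then CellTiter-Glo added for 30 min at room temperature before luminescence reading. Line: DT40 Tdp1-/- complemented with hTDP1; camptothecin omitted.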
# HT1080NT lethal: qHTS for induction of synthetic lethality in tumor cells producing 2HG: qHTS for the HT-1080-NT fibrosarcoma cell line; HT-1080-NT fibrosarcoma viability, CellTiter-Glo ATP luminescence, 48 h; Potency, µM (top dose mostly 46.1 µM), for inactives: top-dose activity, negative = less viability, hits mostly cytotoxic; 360,000 tested, 1.6% active;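 further: NT is the 2HG producing partner of a matched IDH1 knockdown line; 0% = DMSO-treated cells and -100% = media-only wells without cells; nearly all actives have a fitted effect of over 55% in size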
#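 Toxicity toward the 2HG-producing NT line was scored as %Activity, normalised to DMSO and no-cell wells, from CellTiter-Glo luminescence after 48 hours' treatment.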
# KB-V1 cytotox: qHTS assay for MDR1-selective chemotherapeutics: Primary screen using the drug-selected MDR subline cells KB-V1; KB-V1 MDR cells viability, CellTiter-Glo, 72 h; Potency, µM (series often up to 46.1 µM), usual class: cytotoxic; 400,000 tested, 3.4% active; further: nearly all actives have a fitted effect of over 60% in size
#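 Cytotoxicity via CellTiter-Glo luminescence after 72 h compound exposure at 37 degrees C. Cells: drug-selected KB-V1 line, DMEM phenol-red free plus 10% FBS. Compounds tested at multiple concentrations; normalized data fitted to concentration-effect curves.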
# TDP1 cell CPT: qHTS for Inhibitors of human tyrosyl-DNA phosphodiesterase 1 (TDP1): qHTS in cells in presence of CPT; chicken DT40 Tdp1-/-;hTDP1 cells + 20 nM CPT, ATP luminescence, 48 h; 420,000 tested, 12% active; AID 686979, 2013; Potency, µM (doses to about 46.2 µM), without a hit: top-dose activity change, negative = growth inhibition, usual class: inhibitors; further: nearly all actives have a fitted effect of over 55% in size
#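 Chicken DT40 Tdp1-/- cells stably complemented with human TDP1 were seeded at 400 cells/well in medium containing 20 nM camptothecin, exposed to pin-transferred compounds, and grown at 37 °C for at least 48 hr. Viability was read as ATP luminescence.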
# KB-3-1 cytotox: qHTS assay for MDR1-selective chemotherapeutics: Primary screen using the parental adenocarcinoma cell KB-3-1. Potency, µM (doses to about 46.1 µM), usual class: cytotoxic. 400,000 tested, 1.4% active. KB-3-1 viability, CellTiter-Glo ATP luminescence, 72 h; further: nearly all actives have a fitted effect of over 60% in size
#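 Multi-concentration cytotoxicity screen in KB-3-1 cells grown in DMEM lacking phenol red with 10% FBS. After 72 h at 37 °C with compound, ATP-dependent luminescence was recorded.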
# HT1080 IDH1KD tx: qHTS for induction of synthetic lethality in tumor cells producing 2HG: qHTS for the HT-1080-IDH1KD cell line; Potency, µM (doses to about 46.1 µM), without a hit: at the highest dose activity, negative = toxicity, most hits filed as cytotoxic; AID 686971, 2013; HT-1080 IDH1 knockdown viability, ATP luminescence, 48 h; 360,000 tested, 2% active;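 further: 0% = DMSO wells and -100% = cell-free medium wells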
#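 HT-1080-IDH1KD cells (IDH1 knocked down), 750/well in RPMI with 5% FBS, treated with compound 48 h at 37 degrees C. Viability by CellTiter-Glo luminescence, normalised to DMSO and no-cell wells; concentration-response curves classed.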
# Active calls of the source: *; i = inactive; ? = inconclusive; . = not tested or not shown; [ ] = remark or other dose. The call rests on the fitted dose curve; in most records, active means well fitted curve in the direction sought with a large enough effect; inconclusive means small, poorly fitted or top-dose-only effect, or another doubt; inactive means no such curve, though single readings can be large; an effect the other way counts as inactive or inconclusive. Unless noted, on the % scale 0 is the no-effect control and ±100 the full control effect; potency means the concentration at half of the fitted maximal effect.
SMILES,TDP1 cell noCPT,HT1080NT lethal,KB-V1 cytotox,TDP1 cell CPT,KB-3-1 cytotox,HT1080 IDH1KD tx
COc1cccc(CNC(=O)C(Cc2ccccc2)NS(=O)(=O)c2ccc3c(c2)CCN3C(C)=O)c1 (stereo not given),-23%,.,i,-21%,i,.
Cc1ccc2c(c1)N(C(=O)CCC(=O)Nc1ccccc1Cl)CC(C)O2 (stereo not given),?,2%,i,?,i,-5%
N#C/C(=C/C1=C(N2CCOCC2)C(=C/c2cccc([N+](=O)[O-])c2)/CC1)C(=O)Nc1ccccc1F,8.2µM*,0%,.,10µM*,.,1%
Cn1cnc([N+](=O)[O-])c1Sc1nc(N)nc2c1ncn2C1CC(O)C(CO)O1 (stereo not given),13µM*,2.3µM*,5.2µM*,?,3.7µM*,1.3µM*
CCc1ccc(NC(=O)CC2C(=O)N(c3ccc(Cl)cc3)C(=O)N2Cc2cccs2)cc1 (stereo not given),4.1µM*,.,.,4.6µM*,.,.
COc1ccc(NC(=O)C2CCC(=O)N2S(=O)(=O)c2ccc(C)cc2)c(OC)c1 (stereo not given),-1%,1%,i,0%,i,0%
COc1ccc(C)cc1NC(=O)Cn1nc(N2CCN(c3ccccc3OC)CC2)ccc1=O,?,.,i,?,i,.
COc1c(F)cccc1C1=CC(=O)C[C@H](c2ccc3c(c2)OCO3)C1,?,-4%,i,?,i,0%
Nc1[nH][nH]c(=O)c1N=Nc1cccc(Cl)c1,-22%,-4%,?,-21%,i,-18%
COCCNc1ncncc1-c1c(C)noc1C,-4%,.,.,-10%,.,.
Cc1ccc(NC(=O)C(=O)c2cc(C)n(-c3ccc(F)cc3)c2C)cc1C,21µM*,.,i,?,i,.
Cc1cccc(N2CCN(C(=O)c3ccc4c(c3)c(C)c(C)n4C)CC2C)c1 (stereo not given),21µM*,-26%,i,16µM*,i,?
Cc1cccc(Cc2c(C)nc3c(C(=O)NCc4ccco4)cnn3c2C)c1,11µM*,?,i,22µM*,i,?
CCOC(=O)c1nc(Nc2cccc(C)c2)c2ccccc2n1,12µM*,1%,?,23µM*,i,-11%
Cc1nc2c(-c3ccccc3)c(C)nn2c(C)c1CCC(=O)N1CCN(c2ccccc2)CC1,?,.,i,-3%,i,.
Cc1ccc(O)c(NC(=S)NC(=O)c2ccc(-c3ccc(Cl)cc3)o2)c1,26µM*,?,i,23µM*,i,?
COc1ccc(S(=O)(=O)NCC(c2ccco2)N2CCc3ccccc32)cc1 (stereo not given),15µM*,-12%,i,?,i,-11%
CCOCCCNS(=O)(=O)c1ccc(NC(=O)C2CC(=O)N(c3ccc(C)cc3)C2)cc1 (stereo not given),?,2%,i,-10%,i,-3%
COc1ccc(-c2cc3nc(-c4ccccc4)cc(N4CCN(C(=O)c5ccccc5)CC4)n3n2)cc1,4.1µM*,-10%,i,15µM*,i,-19%
CCN(CC)CC#Cc1ccc(C)cc1,-24%,14%,i,4%,i,9%
Cc1ccc(CNC(C)(C)CO)cc1,?,-10%,i,-3%,i,-4%
Brc1cccc(/C=N/Nc2nn[nH]n2)c1,-25%,-2%,i,-17%,i,3%
COc1cc(-c2nc3c4ccccc4nc(=S)n3[nH]2)cc(OC)c1OC,?,18%,?,?,i,10%
Cc1ccc(S(=O)(=O)NCCC(=O)NCC(c2cccs2)N2CCOCC2)cc1 (stereo not given),-6%,-2%,i,?,i,-2%
COc1ccc(Br)cc1/C=N/n1c(COc2ccccc2)n[nH]c1=S,20%,-1%,i,10%,i,15%
SMILES,TDP1 cell noCPT,HT1080NT lethal,KB-V1 cytotox,TDP1 cell CPT,KB-3-1 cytotox,HT1080 IDH1KD tx
Cc1noc2ncnc(NCc3ccc(Cl)cc3)c12,16µM*,.,i,13µM*,i,.
CN(C)c1ccc(-c2nc(N(C)Cc3ccco3)c3ccccc3n2)cc1,16µM*,.,.,29µM*,.,.
CCOc1ncccc1C(=O)N1CCN(S(=O)(=O)c2ccc3ccccc3c2)CC1,?,-3%,?,23µM*,i,-1%
Cc1ccc(C(=O)c2cc([N+](=O)[O-])ccc2N2CCOCC2)cc1C,0.73µM*,?,3.7µM*,1.5µM*,16µM*,1.8µM*
Cc1cc(C(=O)C(C)OC(=O)C2=NNC(=O)CC2)c(C)n1-c1ccc(OC(F)F)cc1 (stereo not given),21µM*,0%,?,?,?,-11%
COc1ccc(N2CCN(C(=O)Cn3c(=O)c4cccn4c4cccnc43)CC2)cc1,-27%,-2%,i,?,?,-9%
Cc1ccc(NC(=O)CCCN2C(=O)COc3ccc(C)cc32)c(Cl)c1,7.3µM*,.,.,?,.,.
COC(=O)C1=CN(c2ccc(F)cc2)C=C(C(=O)OC)C1c1cccc([N+](=O)[O-])c1,26µM*,-2%,i,-25%,i,-21%
Nn1c(SCC(=O)Nc2ccc3c(c2)OCO3)nnc1-c1cccc(Cl)c1,-17%,-15%,i,-22%,i,-18%
O=C1c2ccccc2-c2onc3ccc(NCc4ccco4)c1c23,23µM*,-21%,10µM*,?,i,?
CCCC1(C)NC(=O)c2ccccc2O1 (stereo not given),-5%,20%,i,12%,i,5%
COC(=O)N/N=C/c1cc(Cl)cc(Cl)c1OCc1ccccc1F,18µM*,12%,i,?,i,3%
CCN(c1ccccc1)S(=O)(=O)c1ccc(F)c(C(=O)O)c1,-11%,1%,i,-9%,i,17%
